Test results as given in PubChem BioAssay AID1159580 (chemical genetic matrix, 2015).
About 2,000 (36%) of roughly 5,500 compounds were called active. Another 18% or so got no clear call; they are omitted. Rule as the data show it: active = normalized growth mostly below about 0.91 (no sharp cut-off); inconclusive = no clear call, values can overlap the other calls; inactive = mostly above about 0.92. The list shows a part of the results.

Assay: chemical genetic growth profiling, strain panel (AID 1159580);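 also: tested at 20 µM; growth read once vehicle control cultures reached saturation at 30 °C; 1 = growth at the plate median or of vehicle wells; lower values mean less growth of the strain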
Conditions: growth OD

Measured: normalized growth

CCC(=O)O[C@]1(C(=O)CCl)[C@@H](C)CC2C3CCC4=CC(=O)C=C[C@]4(C)[C@@]3(F)[C@@H](O)C[C@@]21C (stereo partly specified)
inactive: S. cerevisiae deletion strains, locus YJR043C, strain POL32, hits give low values 0.982 | S. cerevisiae deletion strains, locus YJR066W, strain TOR1, hits give low values 0.952 | S. cerevisiae deletion strains, locus YKL009W, strain mrt4, hits give low values 1.01 | S. cerevisiae deletion strains, locus YKL068W, hits give low values 0.972 | S. cerevisiae deletion strains, locus YKL085W, strain MDH1 (second series), hits give low values 0.985 | S. cerevisiae deletion strains, locus YKL085W, strain MDH1, hits give low values 0.985 | S. cerevisiae deletion strains, locus YKL160W, strain elf1, hits give low values 1.02 | S. cerevisiae deletion strains, locus YKL190W, strain CNB1, hits give low values 0.981 | S. cerevisiae deletion strains, locus YKR001C, strain vps1, hits give low values 0.988 | S. cerevisiae deletion strains, locus YKR026C, strain gcn3, hits give low values 1.03 | S. cerevisiae deletion strains, locus YKR091W, strain srl3, hits give low values 1.02 | S. cerevisiae deletion strains, locus YLL001W, strain dnm1, hits give low values 1.02 | S. cerevisiae deletion strains, locus YLL026W, hits give low values 1.01 | S. cerevisiae deletion strains, locus YLL041C, strain sdh2, hits give low values 1.01 | S. cerevisiae deletion strains, locus YLR027C, strain aat2, hits give low values 1.02 | S. cerevisiae deletion strains, locus YLR039C, strain RIC1, hits give low values 0.959 | S. cerevisiae deletion strains, locus YLR058C, strain SHM2, hits give low values 0.983 | S. cerevisiae deletion strains, locus YLR102C, strain apc9, hits give low values 0.985 | S. cerevisiae deletion strains, locus YLR113W, strain HOG1, hits give low values 0.982 | S. cerevisiae deletion strains, locus YLR221C, strain rsa3, hits give low values 1.03 | S. cerevisiae deletion strains, locus YLR258W, strain gsy2, hits give low values 1.02 | S. cerevisiae deletion strains, locus YLR262C, strain YPT6 (second series), hits give low values 1.02 | S. cerevisiae deletion strains, locus YLR262C, strain YPT6, hits give low values 0.941 | S. cerevisiae deletion strains, locus YLR268W, strain sec22, hits give low values 0.961 | S. cerevisiae deletion strains, locus YLR320W, strain mms22, hits give low values 1.04 | S. cerevisiae deletion strains, locus YLR330W, strain CHS5, hits give low values 0.971 | S. cerevisiae deletion strains, locus YLR342W, strain FKS1 (second series), hits give low values 0.999 | S. cerevisiae deletion strains, locus YLR342W, strain FKS1, hits give low values 1.02 | S. cerevisiae deletion strains, locus YLR357W, strain rsc2, hits give low values 1.05 | S. cerevisiae deletion strains, locus YLR370C, strain arc18, hits give low values 1.02 | S. cerevisiae deletion strains, locus YLR371W, strain rom2, hits give low values 0.976 | S. cerevisiae deletion strains, locus YLR384C, strain iki3, hits give low values 1.04 | S. cerevisiae deletion strains, locus YLR418C, strain cdc73, hits give low values 0.969 | S. cerevisiae deletion strains, locus YML016C, strain PPZ1, hits give low values 0.988 | S. cerevisiae deletion strains, locus YML032C, strain rad52, hits give low values 0.985 | S. cerevisiae deletion strains, locus YML120C, strain ndi1, hits give low values 1 | S. cerevisiae deletion strains, locus YML124C, strain tub3, hits give low values 0.993 | S. cerevisiae deletion strains, locus YMR058W, strain fet3, hits give low values 1.02 | S. cerevisiae deletion strains, locus YMR078C, strain ctf18, hits give low values 0.983 | S. cerevisiae deletion strains, locus YMR125W, strain sto1, hits give low values 1.02 | S. cerevisiae deletion strains, locus YMR129W, hits give low values 1.02 | S. cerevisiae deletion strains, locus YMR205C, strain PFK2, hits give low values 1.04 | S. cerevisiae deletion strains, locus YMR223W, strain ubp8, hits give low values 0.982 | S. cerevisiae deletion strains, locus YMR231W, strain pep5, hits give low values 1.02 | S. cerevisiae deletion strains, locus YMR263W, strain SAP30, hits give low values 0.987 | S. cerevisiae deletion strains, locus YMR307W, strain GAS1, hits give low values 0.87 | S. cerevisiae deletion strains, locus YNL067W, strain RPL9B, hits give low values 0.992 | S. cerevisiae deletion strains, locus YNL071W, strain lat1, hits give low values 1.02 | S. cerevisiae deletion strains, locus YNL183C, strain NPR1, hits give low values 0.935 | S. cerevisiae deletion strains, locus YNL209W, strain ssb2, hits give low values 1.01 | S. cerevisiae deletion strains, locus YNL233W, strain BNI4, hits give low values 1.01 | S. cerevisiae deletion strains, locus YNL248C, strain rpa49, hits give low values 1.02 | S. cerevisiae deletion strains, locus YNL250W, strain rad50, hits give low values 0.988 | S. cerevisiae deletion strains, locus YNL271C, strain bni1, hits give low values 0.963 | S. cerevisiae deletion strains, locus YNL298W, strain CLA4, hits give low values 0.964 | S. cerevisiae deletion strains, locus YNL307C, strain MCK1, hits give low values 0.987 | S. cerevisiae deletion strains, locus YNL322C, strain KRE1 (second series), hits give low values 1.03 | S. cerevisiae deletion strains, locus YNL322C, strain KRE1, hits give low values 0.988 | S. cerevisiae deletion strains, locus YNR049C, strain mso1, hits give low values 1.01 | S. cerevisiae deletion strains, locus YNR052C, strain pop2, hits give low values 0.988 | S. cerevisiae deletion strains, locus YOL006C, strain TOP1, hits give low values 0.958 | S. cerevisiae deletion strains, locus YOL012C, strain htz1 0.831 | S. cerevisiae deletion strains, locus YOL147C, strain pex11, hits give low values 0.986 | S. cerevisiae deletion strains, locus YOR001W, strain rrp6, hits give low values 1.03 | S. cerevisiae deletion strains, locus YOR061W, strain CKA2, hits give low values 0.978 | S. cerevisiae deletion strains, locus YOR069W, strain VPS5, hits give low values 0.978 | S. cerevisiae deletion strains, locus YOR070C, strain gyp1, hits give low values 1.02 | S. cerevisiae deletion strains, locus YOR080W, strain dia2, hits give low values 1.03 | S. cerevisiae deletion strains, locus YOR083W, strain WHI5, hits give low values 1.02 | S. cerevisiae deletion strains, locus YOR106W, strain vam3, hits give low values 1.02 | S. cerevisiae deletion strains, locus YOR136W, strain idh2, hits give low values 0.995 | S. cerevisiae deletion strains, locus YOR144C, strain elg1, hits give low values 0.997 | S. cerevisiae deletion strains, locus YOR184W, strain ser1, hits give low values 0.986 | S. cerevisiae deletion strains, locus YOR231W, strain MKK1, hits give low values 0.959 | S. cerevisiae deletion strains, locus YOR265W, strain rbl2, hits give low values 1.02 | S. cerevisiae deletion strains, locus YOR270C, strain vph1, hits give low values 0.984 | S. cerevisiae deletion strains, locus YOR290C, strain snf2, hits give low values 1.02 | S. cerevisiae deletion strains, locus YOR316C, strain cot1, hits give low values 0.991 | S. cerevisiae deletion strains, locus YPL051W, strain arl3, hits give low values 1.02 | S. cerevisiae deletion strains, locus YPL055C, strain LGE1, hits give low values 1.01 | S. cerevisiae deletion strains, locus YPL078C, strain atp4, hits give low values 1.02 | S. cerevisiae deletion strains, locus YPL106C, strain sse1, hits give low values 1.06 | S. cerevisiae deletion strains, locus YPL240C, strain hsp82, hits give low values 1.01 | S. cerevisiae deletion strains, locus YPL241C, strain CIN2, hits give low values 0.981 | S. cerevisiae deletion strains, locus YPL256C, strain CLN2, hits give low values 0.961 | S. cerevisiae deletion strains, locus YPR119W, strain clb2, hits give low values 0.981 | S. cerevisiae deletion strains, locus YPR141C, strain kar3, hits give low values 0.967 | S. cerevisiae deletion strains, locus YPR163C, strain tif3, hits give low values 0.956 | S. cerevisiae deletion strains, locus YPR167C, strain met16, hits give low values 0.978 | S. cerevisiae deletion strains, strain wtn01, hits give low values 0.998 | S. cerevisiae strains, strain wild type, hits give low values 0.98
